# Source: PubChem (The Scripps Research Institute Molecular Screening Center)
# MITF inh = human MITF inhibition, primary screen; hit rate 0.91% among 650,000; inhibition, % at 2.6 µM; AlphaScreen MITF homodimerization, bead proximity signal; in the data active = inhibition above about 50%;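 also: 0% = vehicle wells with protein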
# Target sequence (O75030 whole entry, looked up): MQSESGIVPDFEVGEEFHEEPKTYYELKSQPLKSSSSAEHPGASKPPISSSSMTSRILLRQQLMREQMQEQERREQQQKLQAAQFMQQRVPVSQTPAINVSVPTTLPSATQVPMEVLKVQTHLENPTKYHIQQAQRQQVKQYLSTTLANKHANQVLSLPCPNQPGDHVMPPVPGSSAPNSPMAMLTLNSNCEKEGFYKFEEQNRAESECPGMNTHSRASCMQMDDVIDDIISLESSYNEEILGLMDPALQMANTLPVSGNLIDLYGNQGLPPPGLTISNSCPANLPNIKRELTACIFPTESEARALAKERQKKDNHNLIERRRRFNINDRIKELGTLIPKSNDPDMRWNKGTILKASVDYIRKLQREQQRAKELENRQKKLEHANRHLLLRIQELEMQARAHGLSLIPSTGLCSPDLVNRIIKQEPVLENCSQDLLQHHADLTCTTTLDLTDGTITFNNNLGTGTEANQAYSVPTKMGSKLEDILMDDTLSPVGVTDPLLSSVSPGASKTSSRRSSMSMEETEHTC
# TEAD-YAP block = TEAD-YAP interaction inhibition; HEK-TIYL cells, TEAD-Gal4/YAP UAS-luciferase luminescence; inhibition, % at 9.12 µM; hit rate 1.4% among 640,000; AID 1259422; in the data active = inhibition above about 32%;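 also: 0% = median of test compound wells and 100% = reference inhibitor wells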
# FBW7 act = activators of human E3 ligase FBW7; AlphaScreen FBW7–phospho-cyclin E peptide binding, activator screen; normalized activity (activation), % at 26.1 µM; hit rate 0.13% among 650,000; in the data active = normalized activity above about 1.9%;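 also: purified mutant Fbw7 with reduced substrate affinity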
# GPR151 activ = activators of human GPR151; Q8TDV0; PathHunter beta-arrestin GPR151 cells, luminescence; activation, % at 11.2 µM; hit rate 1% among 650,000; AID 1508602; in the data active = activation above about 4.9%;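 also: 0% = median of compound wells and 100% = cells with positive control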
# Starred values were filed as active, the others as inactive; . = no result shown. Hits are enriched below; roughly 3.5% of the tested compounds scored in any of these assays.
SMILES,MITF inh,TEAD-YAP block,FBW7 act,GPR151 activ
O=C(NCc1ccco1)C1CCC(Cn2c(SCc3ccccc3F)nc3ccccc3c2=O)CC1 (configuration not stated),0,5,0,0
COc1ccc(Cl)cc1C(=O)NCc1ccc2c(c1)cc(C)n2C,-1,44*,0,1
Cc1nc2sc(-c3ccccc3)cc2c2nnc(-c3ccccc3)n12,1,91*,0,0
COc1ccc(C2=C/C(=C/c3ccco3)C(=O)O2)cc1OC,74*,-3,0,-1
CCCCC(=O)Nc1ccccc1-c1nnn(CC(=O)Nc2ccc3c(c2)OCCO3)n1,13,12,2.3*,-1
CCOC(=O)CCCNCc1ccc(F)cc1,1,-8,0,-1
COC(=O)CSC1=C(C#N)C(c2ccc(Cl)cc2)CC(=O)N1 (configuration not stated),5,-9,0,-1
CN(C)C(=O)C1C2NC(=S)N(c3cccc(Br)c3)C1(C)Oc1ccccc12 (configuration not stated),16,-2,0,1
COc1ccc(CCNc2nc(Nc3ccc(C(F)(F)F)cc3)nc3c2ncn3-c2ccccc2)cc1,-4,10,0,-1
CC(C)OCCCNc1ncnc2ccc(Br)cc12,-8,46*,0,1
COc1ccc2cc(-c3nc4ccccc4[nH]3)c(=Nc3ccc(F)cc3)oc2c1,-5,76*,1,-7
Cc1nc2c(C(=O)O)c[nH]n2c(=O)c1Cc1ccc(Cl)cc1,-8,7,0,0
c1ccc(C2=NNC(c3ccccc3)=NN2)cc1,5,42*,0,-6
COc1ccc(C2CC(=O)NC(NC(=S)NC(C)C)=N2)cc1 (configuration not stated),4,0,0,0
CN1C(=O)N(C)c2cccc3cccc1c23,1,-17,0,-1
CNC(=O)c1ccccc1Nc1cc(NC(=O)CCc2ccccc2)ncc1C(F)(F)F,-3,64*,0,-2
COc1ccc(CCNc2ncnc3c2cnn3C)cc1OC,-3,14,0,0
CCOC(=O)c1[nH]c(C)c(C(=O)/C=C/c2ccc(N(C)C)c([N+](=O)[O-])c2)c1C,13,50*,0,1
COc1ccc(N2C(C(C)=O)=NN(c3ccc(Cl)cc3)C2c2ccc(OCc3c(Cl)cccc3Cl)c(OC)c2)cc1 (configuration not stated),7,-1,0,0
COc1cc(/C=N/Nc2snc(SC)c2C#N)cc(OC)c1OC,2,34*,0,-1
COc1ccc(Nc2nc(-c3cc(OC)c(OC)c(OC)c3)nc3ccccc23)cc1OC,-3,27,0,1
O=C(Nc1nnc(-c2cccnc2)s1)C1CC1,2,-4,0,1
NC(=O)CSc1nnc(-c2ccc3c(c2)OCO3)o1,1,45*,0,-2
COCCCNC(=O)CN(c1ccc(Cl)c(Cl)c1)S(=O)(=O)c1ccccc1,3,5,0,1
Cc1c(C(=O)OCC(=O)c2ccccc2Cl)cccc1[N+](=O)[O-],-3,-8,0,1
SMILES,MITF inh,TEAD-YAP block,FBW7 act,GPR151 activ
CC(=O)Nc1cc(-c2ccc(Br)cc2)nn1-c1ccccc1,-1,-25,0,2
COC(=O)C1=CN(Cc2ccc(F)cc2)C=C(C(=O)OC)C1c1ccc(OCc2ccccc2)c(OC)c1,1,0,1,0
Nc1cc(=O)[nH]c(S/C=C/c2ccccc2)n1,5,34*,0,-6
c1cnc2ccc(Nc3nc(Nc4ccc(N5CCOCC5)cc4)c4[nH]cnc4n3)cc2c1,6,80*,0,1
COc1cc(OC)nc(CSc2ccc(NC(=O)CCl)cc2)n1,8,36*,0,-1
O=S(=O)(NCc1ccncc1)c1ccc(Cl)c(Cl)c1,8,36*,0,2
O=C(Cc1ccc2c(c1)OCO2)Nc1cc(Nc2ccccc2-c2ncn[nH]2)c(C(F)(F)F)cn1,12,60*,1,-2
COC(=O)C1=C(C)N(c2cccc(OC)c2)C(=O)C1,-18,3,0,1
O=C(c1cccnc1)N1CCN(Cc2ccc3ccccc3c2)CC1,37,7,0,-1
O=C(O)/C=C/C(=O)Nc1ccc(Oc2ccc(Oc3ccc(NC(=O)/C=C/C(=O)O)cc3)cc2)cc1,-3,39*,0,1
O=C(NC1CCCC1)c1ccc(CS(=O)c2ccc(Cl)cc2)o1 (configuration not stated),14,10,0,2
CCOC(=O)c1cccc2c1N[C@@H](c1ccc(C(=O)O)cc1)[C@H]1CC=C[C@@H]21,76*,8,-1,0
O=C(/C=C/c1ccc(F)cc1)N1CCN(c2ccccc2)CC1,-12,-4,0,2
c1ccc(CCNc2c3c(nc4ccccc24)CCC3)cc1,-14,39*,1,0
CC(C)(C)c1ccc(/C=C/C(=O)Nc2ccccn2)cc1,-7,70*,0,-2
O=C(Cc1cnc2ncnn2c1)N1CCc2c([nH]c3ccccc23)C1c1ccccn1 (configuration not stated),10,35*,0,-1
O=S(=O)(c1ccccc1)c1nc(/C=C/c2ccccc2)oc1N1CCOCC1,5,6,0,-1
COC(=O)c1nn(-c2ccc(C)c(C)c2)cc1O,-1,54*,0,-6
CC(=O)Nc1ccc(Nc2nc(C)c([N+](=O)[O-])c(Nc3ccccc3)n2)cc1,6,29,0,3
COC(=O)c1ccccc1NC(=O)C1CCCN1S(=O)(=O)c1ccc(C)cc1 (configuration not stated),0,2,0,1
COc1cccc(C(=O)Nc2ccc(CC(=O)O)cc2)c1,-3,60*,0,-1
COC(=O)c1ccc(Br)c(S(=O)(=O)N2CCCCC2)c1,13,7,1.9*,-1
Cc1cc(C(=O)NNC(=S)NCC2CCCO2)no1 (configuration not stated),5,0,0,0
COc1ccc(-c2nc3cc(C(C)C)ccc3o2)cc1N,10,66*,0,-1
Cc1cc(-c2csc(Nc3ccc(O)c(C(=O)O)c3)n2)ccc1F,1,3,0,-1
Oc1ccc(Nc2nccn3c(-c4ccc(F)cc4)cnc23)cc1,-16,53*,0,-1
COc1cc(OC)c(C2SCCN2S(=O)(=O)c2ccc(C)cc2)cc1OC (configuration not stated),7,-2,0,-1
COc1cc(/C=N/Nc2nnc(C(C)(C)C)c(=O)n2N)ccc1O,12,8,0,-1
Nc1ccc(C(=O)Nc2nc3ccc(C(=O)N4CCOCC4)cc3s2)cc1,-2,8,0,-1
COc1ccccc1CC(=O)Nc1cnc2cnc(-c3ccc(F)c(Cl)c3)cn12,6,-5,1.9*,0
